The assay concerns RXRa homodimer (NR concentration 180 nM). Kind of assay: PBM binding z-score (relative to random genomic background probes); higher = stronger binding; sequences stand for … in GC…GCGATTGACAGCGTAGAATGAAGG
In short, it runs like this:
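For binding z-scores, the reference was random background probes on custom Agilent 4×180K protein-binding microarrays. These arrays were incubated 1 h with ligand-free nuclear receptor dimers in PBS pH 7.4, 2% milk, 0.02% Triton X-100, 1 mM DTT, 0.2 mg/mL BSA and 0.4 mg/ml salmon testes DNA. Fluorescence was scanned after antibody detection of each partner (one per run) and regression-normalized.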
For the sequence TCATATAGGTAAAGGTGAAAGCCGAACGATATGA, the PBM binding z-score was found to be 1.93.

Sequence ATATGTAGGTTACAACCGGGTCATTCAGGCTATG had a PBM binding z-score of 3.49.

CCTAGTCGGTCAAGGTCACACACGCTATAGGTAC had a PBM binding z-score of 4.64.

As to CCTACTGGGCCAAAGTCATTGATCAGTCAAAGCA, the PBM binding z-score was -0.525.

As to CCTCGGAGGACAACAGGAGGTCAGAACTGCCAGA, the PBM binding z-score was determined as 1.81.

As for GCTCGGAGGTCAAGGTCAGAGCTTTGTCCGTAGA, the PBM binding z-score was 7.07.

ACTAGCAGGCCAAGGGTCACTCAGGATTAGTCCG returned a PBM binding z-score of 4.24.

On to ATCGATAGGTCGTGAGGTGAGTATACAGAAAGGC, for which the PBM binding z-score was 2.15.

Sequence CAAACTAGGTCAAAGGTCAAAGTCGAGCCAACCA registered a PBM binding z-score of 10.2.

For the sequence CCAGACAGGTGAATGGTAACTCAGTCTGGTACGC, the PBM binding z-score stood at 0.0786.

For the sequence TGAATGAGGTTATAAGATCATGGAACGTTGCAAA, the PBM binding z-score came to 2.42.

Sequence TCTCGGAGGACACGAAGGTCAGAGCATTCCAGAG registered a PBM binding z-score of 1.97.

GCTAGTTGGTCAGTAAAAGGACACACACCGGTCG had a PBM binding z-score of 0.00337.

TAGCCTAGGTCATCGGGCCAGTATAGTACGCATC showed a PBM binding z-score of 3.29.

The sequence CGAACTAGATCATTGACAGGACAGTGAATAGTAA registered a PBM binding z-score of 0.337.

With TCTATTAGTTGATGGGCAACCGACGAGTCCGTTT, the PBM binding z-score was determined as 0.101.

As to CGAACTAGGTCATTGACAGGACAGTCAATAGTAA, the PBM binding z-score stood at 2.29.

Take CGAACAAGGTCAAGGACAGTGAATCTCCGCACGC: the PBM binding z-score stood at 6.26.

For TCTCGGAGGACACGAAAGGTCAGAGCTCGACATC, the PBM binding z-score amounted to 3.97.

In turn, TCTGCTAGGTCAACGATGGTCAGCTACTCTGCTA displayed a PBM binding z-score of 2.64.

In turn, ATCTCTAGGTAAGACCCAGTTCAGTGAAGAACGC registered a PBM binding z-score of 0.283.

Consider GCTTGTAGATCAAAGTTAAGAAAGACTAAGCTAA, for which the PBM binding z-score was -0.495.

Source of the values: the supplement of paper PMC6555819.
